# Shown are actives, neighbours in structure and some others; about 7.5% of the full set was active somewhere.
# SMN2 splice enh: enhancers of SMN2 splice variant expression; actives 2.8% (n = 210,000); AID 1458; Potency, µM (highest dose often 46.1 µM), inactives show top-dose activity change, positive = activation, most hits filed as activators; HEK293 SMN2-luciferase splicing reporter, luminescence, 30-36 h; further: % of control where 0% means no effect; nearly all actives have a fitted effect of over 55% in size
#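 HEK293 cells carry an SMN2 minigene-luciferase reporter in which exon 7 inclusion puts luciferase in frame. Cells were seeded at 2000 cells/well, attached for 10-12 hours, then exposed to compounds for 30-36 hours at 37C before ONE-Glo luminescence.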
# Rab9 promoter act: Rab9 promoter activation | Huh7 Rab9 promoter-luciferase reporter, luminescence, 24 h | Potency, µM (titrated, usually from 9.22 µM), for inactives: at the highest dose activation, negative = inhibition, actives largely listed as activators | actives 2.8% (n = 320,000) | AID 485297; further: % of control where 0% means no effect; nearly all actives have a fitted effect of over 60% in size
#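 Measured in stably transfected Huh7 cells bearing a Rab9 promoter–luciferase construct: 24 h compound treatment at 37 °C, followed by luminescence detection.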
# ELG1 genotoxic: genotoxicity induction in ELG1-luciferase HEK293T cells; HEK293T ELG1-luciferase reporter, luminescence, 16 h; Potency, µM (titrated, usually from 46 µM), without a hit: top-dose activity change, positive = activation, hits mostly activators; actives 1.3% (n = 330,000); further: % of control where 0% means no effect; nearly all actives have a fitted effect of over 60% in size
#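 Screening used a luciferase reporter fused to human ELG1 in HEK293T cells. Luminescence was read on a CCD plate imager after 16 hr exposure and 30 min ONE-Glo incubation.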
# NPC1 promoter act: activates the NPC1 promoter | Potency, µM (highest dose often 9.22 µM), inactives show at the highest dose activation, actives largely listed as activators | AID 485313 | actives 2.4% (n = 320,000) | Huh7 NPC1 promoter luciferase reporter, 24 h; further: % of control where 0% means no effect; nearly all actives have a fitted effect of over 60% in size
#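 Stably transfected Huh7 (NPC1 promoter→luciferase), 1500 cells/well in Opti-MEM + 10% FBS, 2 h settle, then compound 24 h at 37 °C. Luminescence after 10 min with Amplite reagent.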
# FLuc counter: firefly luciferase modulation, counter-screen for miR-21 project; P08659; purified FLuc, Km substrates, luminescence inhibition; Potency, µM (top dose mostly 57.5 µM), for the others: top-dose activity change, negative = inhibition, usual class: inhibitors; actives 6.9% (n = 360,000);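 further: plate controls were vehicle for no effect and reference inhibitor for full effect; nearly all actives have a fitted effect of over 55% in size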
# Target sequence (P08659 whole entry, looked up): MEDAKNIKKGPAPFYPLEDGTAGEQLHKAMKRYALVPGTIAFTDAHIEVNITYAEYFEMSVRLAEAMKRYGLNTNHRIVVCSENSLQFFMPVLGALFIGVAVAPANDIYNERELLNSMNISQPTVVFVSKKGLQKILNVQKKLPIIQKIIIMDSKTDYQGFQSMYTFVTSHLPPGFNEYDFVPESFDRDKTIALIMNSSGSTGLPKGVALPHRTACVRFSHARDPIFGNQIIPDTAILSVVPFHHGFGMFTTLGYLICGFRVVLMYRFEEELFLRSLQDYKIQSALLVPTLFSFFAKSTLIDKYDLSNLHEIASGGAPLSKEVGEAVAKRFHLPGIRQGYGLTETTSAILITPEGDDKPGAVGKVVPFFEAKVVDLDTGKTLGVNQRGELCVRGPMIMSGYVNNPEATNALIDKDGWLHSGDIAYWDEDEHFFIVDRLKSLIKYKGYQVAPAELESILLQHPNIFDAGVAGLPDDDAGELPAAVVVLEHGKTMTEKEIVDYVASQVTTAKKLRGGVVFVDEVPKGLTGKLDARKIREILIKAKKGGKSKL
#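 Purified P. pyralis luciferase, 10 nM final, with Km-level 10 uM D-luciferin and 10 uM ATP in 50 mM Tris acetate pH 7.5, 10 mM Mg acetate, 0.01% Tween-20, 0.05% BSA; 6-point qHTS titration about 60 µM downward; luminescence read.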
# Luc counter: blocks Kinase-Glo luciferase, a counter-screen artifact; Q27757; Kinase-Glo luciferase, ATP luminescence, 8 min; Potency, µM (series often up to 38.3 µM), for inactives: at the highest dose activity change, negative = inhibition, most hits filed as inhibitors; actives 0.28% (n = 200,000); further: on the % scale 0 is the no-effect control and ±100 the full control effect; nearly all actives have a fitted effect of over 60% in size
#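 Recombinant Kinase-Glo luciferase, 10 uM ATP (linear range), luciferin; imidazole pH 7.2 / KCl / MgCl2 / Tween / BSA buffer; 8 min RT; luminescence.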
# Active calls of the source: *; u = inconclusive; x = no result shown; [ ] = dose if it differs, or a comment. The call rests on the fitted dose curve; in most records, active means well fitted curve in the direction sought with a large enough effect; inconclusive means small, poorly fitted or top-dose-only effect, or another doubt; inactive means no such curve, though single readings can be large; an effect the other way counts as inactive or inconclusive. Potency means the concentration at half of the fitted maximal effect.
SMILES,SMN2 splice enh,Rab9 promoter act,ELG1 genotoxic,NPC1 promoter act,FLuc counter,Luc counter
Clc1ccc2nc(COc3ccccc3)[nH]c2c1,x,u,u,-1%,12µM*,x
O=C(NCCc1csc2nc(-c3ccc(F)cc3)nn12)c1ccco1,x,x,x,x,-11%,x
COC(=O)c1ccc(OCCOc2ccccc2)cc1,-5%,u,u,15%,15µM*,-2%
O=C(N=Nc1c(O)n(Cc2ccccc2)c2ccccc12)c1cc2ccccc2cc1O,10µM*,u,u,u,1.1µM*,-15%
O=C(Oc1cc2oc(=O)c3c(c2cc1Cl)CCCC3)c1cccs1,-7%,-2%,0%,-3%,-19%,1%
CC1CCC(NC(=O)CNC(=O)c2cccs2)CC1 (stereo not given),x,4µM*,u,u,u,x
CC(C)(C)c1ccc(C(=O)O/N=C(\N)c2ccccc2)cc1,x,-12%,u,-16%,0.76µM*,x
CC(=O)/C(=C\c1ccccc1F)C(=O)c1ccccc1,-8%[9.22 µM],x,x,x,x,-4%[7.66 µM]
CCCOC1CCCN(C(=O)CCc2nnc(-c3ccc4c(c3)OCO4)o2)C1 (stereo not given),x,3.2µM*,u,u,u,x
Cc1cc(C(=O)NN=Cc2ccc(OC(=O)c3ccco3)cc2)c(C)o1,x,x,0%,x,x,x
COc1ccccc1C(=O)Nc1ccc2oc(-c3cccc4c(Br)cccc34)nc2c1,1%,x,x,x,u,x
Cc1cc2nn(-c3ccc(Cl)cc3)nc2cc1N,x,22%,u,u,0.34µM*,x
COc1cccc(/C=N/NC(=O)c2cc3c(OC)ccc(OC)c3[nH]2)c1O,x,-33%,u,-49%,-10%,x
Cc1cc(O)c(C2=Nc3ccccc3SC(c3ccc(Cl)cc3)C2)c(=O)o1 (stereo not given),-60%,3%,7.3µM*,-3%,4.8µM*,-5%
CCC(=O)NCCc1nc2cc(NC(=O)Nc3ccccc3)ccc2n1C,x,1.6µM*,u,1.1µM*,5.4µM*,x
O=C(NCC(c1cccs1)N1CCOCC1)c1cc2ccccc2oc1=O (stereo not given),x,x,-2%,x,x,x
Nc1ccccc1SCC(=O)Nc1ccc2c(c1)OCO2,x,4µM*,0%,u,2%,x
Cc1nnc(SCC(=O)c2cc(C)n(-c3ccc4c(c3)OCO4)c2C)s1,x,u,u,25%,24µM*,x
CC(C)(C)c1ccc(C(=O)NCc2nnc(SCC(=O)NCc3ccco3)o2)cc1,x,2%,7%,3%,19µM*,x
Oc1ccc(Br)cc1/C=N/n1c(COc2ccccc2)n[nH]c1=S,x,-3%,0%,-3%,3%,x
CC(=O)Nc1ccc(NC(=O)C2(c3cccs3)CCOCC2)cc1,x,x,x,x,-2%,x
N#Cc1cnn2c(-c3cccc([N+](=O)[O-])c3)ccnc12,x,-4%,2%,-6%,-3%,x
O=C(Nc1ccc([N+](=O)[O-])cc1)c1cn(-c2ccccc2)nc1-c1cc2ccccc2o1,2%,-2%,u,-1%,4%,3%
CC(C(=O)Nc1ccccc1C#N)N1C(=O)NC2(CCCCCC2)C1=O (stereo not given),x,1%,-1%,-1%,0%,x
C/C=C\C=C/C(=O)Nc1cccc(C2=NOC3(C2)C[C@H](C(N)=O)N(C(=O)c2ccc(OC)cc2)C3)c1 (stereo not given in full),x,-2%,5%,2%,15µM*,x
SMILES,SMN2 splice enh,Rab9 promoter act,ELG1 genotoxic,NPC1 promoter act,FLuc counter,Luc counter
CC1(C)Cc2nc3sc4c(=O)[nH]cnc4c3cc2CS1,u,14%,u,26%,13µM*,4%
Cn1c(-c2cccc(Br)c2)cnc1NCc1ccccc1O,x,0%,-3%,-1%,-8%,x
C=CCn1c(SCC(=O)Nc2ccccc2C)nnc1-c1ccncc1,5%,4%,-2%,1%,0%,-3%
Cc1ccc(C(=O)Nc2ccc(C(F)(F)F)n(C)c2=O)cc1,22µM*,3.2µM*,u,18%,4.3µM*,-3%
COc1ccc(Nc2ncnc3c2nc2n3CCCCC2)cc1,x,x,x,x,17µM*,x
CC(C)(C)c1ccc(Oc2ccc(NC(=O)C3CC=CCC3C(=O)O)cc2)cc1 (stereo not given),16µM*,-8%,-1%,2%,27µM*,5%
Cc1onc(-c2ccccc2Cl)c1C(=O)N(C)Cc1ccccc1,x,0%,-3%,-3%,2%,x
Cc1ccc(NC(=O)CSc2nc(NS(=O)(=O)c3ccccc3)cc(=O)[nH]2)cc1,-12%,0%,2%,0%,-3%,0%
O=c1[nH]c(CSc2nc3ccccc3[nH]2)nc2c1cnn2-c1ccccc1,-18%[1.84 µM],-7%,0%,-7%,u,1%
COc1cc(CNc2ccc(N3CCCCC3)cc2)ccc1OCC(=O)NC(C)(C)C,x,0%,1%,-12%,5.4µM*,x
O=C(Nc1cccc(-c2nn[nH]n2)c1)c1cccs1,x,u,-3%,2.8µM*,u,x
CC1(C)Cc2c(sc(NC(=O)c3ccco3)c2C(=O)O)CO1,u,u,u,u,6.7µM*,-9%
CSc1nsc(/C=C/Nc2ccc(C(=O)O)cc2)c1C#N,3%,14%,-7%,-4%,12µM*,-4%
Cc1cc(NC(=O)c2c(Cl)cccc2Cl)no1,2%,3%,1%,-2%,-15%,0%
COC(=O)[C@H](COC(C)(C)C)NC(=O)O[C@H]1C(=O)c2ccc(OC)cc2O[C@@H]1c1ccc2c(c1)OCO2,0%,x,x,x,x,-1%
CC(C)CN(C(=O)CN1C(=O)NC(c2ccccc2)(c2ccccc2)C1=O)C1CCS(=O)(=O)C1 (stereo not given),x,-7%,0%,0%,2%,x
Cc1nnsc1C(=O)N1CCCC(N2CCN(c3ccc(F)cc3)CC2)C1 (stereo not given),x,1%,-5%,0%,-1%,x
CCCCCC(=O)Nc1cc(S(=O)(=O)N2CCOCC2)ccc1N1CCCCC1,x,-1%,-1%,-1%,3%,x
COc1cccc(-n2nnc3c(=O)n(CC(=O)Nc4cc(C)on4)cnc32)c1,6%,-13%,-5%,-3%,6%,0%
COc1cccc(C(=O)Nc2ccc(-c3cn4cccnc4n3)cc2)c1OC,-10%,x,x,x,-6%,x
CC(C)(C)c1ccc(/C=N/n2cnnc2)cc1,12%,-8%,8%,1%,19µM*,-1%
COc1cc(C(=O)O/N=C(\N)c2ccccn2)cc(OC)c1OC,x,28%,u,23%,-19%,x
O=C1NC(c2ccccc2Cl)=N/C1=C/c1ccco1,x,u,u,9%,0.3µM*,x
O=C(NCCc1cccnc1)c1cc(COc2ccc(F)cc2Cl)on1,x,6%,0%,8%,19µM*,x
Cc1ccnc(NC(=O)c2ccccc2NC(=O)C(C)(C)C)c1,9%,-4%,-3%,-18%,4%,0%

# Bioassay records from PubChem BioAssay.
